Compound activity: PubChem, National Center for Advancing Translational Sciences (NCATS)
Cycloheximide cs: counter-screen hit for Shiga toxin inhibitors, cycloheximide. cell reporter, cycloheximide protein synthesis inhibition counterscreen. max response, %. actives 12% (n = 300,000). AID 2314; in the data active = max response mostly above about 13%, no sharp cut-off; inactive = mostly below about 14%; note: read at 38.3 µM for the half of the compounds with a filed dose; 0% is about no effect
LASV entry inh: Lassa virus entry inhibition. Lassa virus pseudotype entry inhibition, cell reporter. Potency, µM (top dose mostly 37.9 µM), without a hit: top-dose activity change, negative = inhibition, hits mostly inhibitors. actives 1.2% (n = 300,000); calls by dose curve; tested in HEK293 cells; note: potency is the fitted concentration of half-maximal effect; % is set by controls: 0 for no effect and ±100 for the full control effect; nearly all actives have a fitted effect of over 50% in size
Shiga inhibitor: Shiga toxin inhibition. Vero cells, Shiga toxin protein synthesis inhibition reporter. inhibition, % at 38.7 µM. actives 9.2% (n = 290,000); in the data active = inhibition mostly above about 28%, no sharp cut-off; inactive = mostly below about 43%; note: 0% is about no effect
MARV entry inh: blocks Marburg virus binding to or entry into cells; actives 1.8% (n = 300,000); Potency, µM (titrated, usually from 37.8 µM), without a hit: at the top dose activity change, negative = inhibition, hits mostly inhibitors; Marburg virus pseudotyped entry inhibition, cell reporter; calls by dose curve; tested in HEK293 cells; note: potency is the fitted concentration of half-maximal effect; % is set by controls: 0 for no effect and ±100 for the full control effect
Numbers without * were called inactive; ? = inconclusive; · = not tested or not shown; [ ] = dose if it differs, or a comment. Hits are enriched below; roughly 12% of the tested compounds scored in any of these assays.

SMILES	Cycloheximide cs	LASV entry inh	Shiga inhibitor	MARV entry inh
O=C(Nc1ccsc1C(=O)O)c1ccc(Cl)cc1	26.9*	?	85.4*	-16.4%
Cc1nc2ccccc2c(=O)n1/N=C/c1cn[nH]c1-c1ccccc1	0.6	?	5.9	-18.2%[46.1 µM]
COc1ccc(NC(=O)CC2CCCC2)cc1OC	15.0	17.5%[46.1 µM]	-5.2	10.3%[46.1 µM]
O=[N+]([O-])c1ccc(CS(=O)c2ccccc2)cc1 (centres undefined)	·	-19.2%	·	?
Cc1csc(CN(C)C(=O)c2cn(Cc3cccc4ccccc34)nn2)n1	21.2	0.8%	35.8*	28.2%
Cc1c(Cl)cccc1NC(=O)Cn1nc(C)n2cccc2c1=O	8.1	·	3.3	·
COc1ccc2c(c1)CCc1sc(NC(=O)c3ccco3)nc1-2	49.6*	·	128.9*	·
Cc1ccc(NC(=O)c2cccc(NC(=O)N3CCSc4ncccc43)c2)cc1F	·	-4.7%[46.1 µM]	·	·
Cc1ccc(C(=O)NCCc2csc(C)n2)cc1	26.8*	·	54.9*	-0.8%
CCOc1cc(C(=O)NC(=S)Nc2cccnc2)cc(OCC)c1OCC	-2.7	-23.3%	-10.4	?
Cc1cccc(NC(=O)CSCC(=O)N2CCN(C(=O)c3ccco3)CC2)c1	·	-17.0%	·	-1.8%
COc1ccc2c(=O)cc(-c3ccccc3F)oc2c1	40.6*	?	53.5*	0.9%
CC(C)CC(=O)Nc1ccc(-c2nnn(CC(=O)NCc3ccco3)n2)cc1	29.2*	3.1%[46.1 µM]	85.8*	?
Cn1cc(-c2nc3ccccc3[nH]2)c2ccccc21	36.2*	2.1%	86.7*	11.3%
CC(=O)c1cnc2c(-c3ccccc3)c(C(F)(F)F)nn2c1C	-3.1	?	-14.0	-14.1%[46.1 µM]
c1ccc(COc2ccc(OCCn3cncn3)cc2)cc1	25.1*	1.8%	53.8*	18.8%[46.1 µM]
Cc1ccc(CNC(=O)CS(=O)(=O)c2cn(CC(=O)N3CCOCC3)c3ccccc23)cc1	-0.4	·	-10.8	·
CC(=O)COc1ccc2c(C)c(C)c(=O)oc2c1	52.1*	6.6%	79.4*	?
COc1cc(/C=C/C(=O)OCC(=O)Nc2ccc([N+](=O)[O-])cc2)ccc1O	-1.8	·	3.0	·
Oc1ccc(-c2c(-c3ccsc3)sc3ccccc23)cc1	1.6	·	-7.5	·
COc1ccccc1C(=O)Nc1nnc(S(=O)(=O)N(C)c2ccc(Cl)cc2)s1	·	0.4%[46.1 µM]	·	·
COC(C(=O)Nc1ccc(S(=O)(=O)Nc2ccc(F)cc2)cc1)c1ccccc1 (centres undefined)	-4.6	?	-7.5	7.94µM*
COc1ccc(CCNC(c2ccc(F)cc2)c2nnc(-c3ccccc3Cl)o2)cc1OC (centres undefined)	·	-28.4%[46.1 µM]	·	12.6µM*
Cc1ccc2occ(-c3cc(-c4ccccc4)nc4c3COc3ccccc3-4)c(=O)c2c1	·	19.1%[46.1 µM]	·	10.2%[46.1 µM]
Cc1nc2sccn2c(=O)c1CCN1CCC(=C(c2ccc(F)cc2)c2ccc(F)cc2)CC1	-1.1	11.6µM*	-5.2	20µM*
SMILES	Cycloheximide cs	LASV entry inh	Shiga inhibitor	MARV entry inh
CCN(CC)C(=O)Cn1cc(S(=O)(=O)CC(=O)Nc2ccc(C(N)=O)cc2)c2ccccc21	-1.1	·	-11.8	·
CN(CC(=O)Nc1ccccc1Cl)C(=O)Cn1cnc2ccccc2c1=O	·	-1.0%	·	0.9%[46.1 µM]
CN(C)C(CNC(=O)c1cccc(S(=O)(=O)NCc2ccccc2)c1)c1ccco1 (centres undefined)	·	-20.6%	·	-5.9%[46.1 µM]
FC(F)(F)c1cc(C(F)(F)F)c2ccc(N3CCN(c4ccc(Cl)cc4)CC3)nc2n1	1.9	5.9%	-12.2	4.4%
Cc1ccc(S(=O)(=O)Nc2cccc(-c3ccc(N4CCCCCC4)nn3)c2)cc1	39.2*	·	89.5*	·
Cc1csc(=Nc2cccnc2)n1Cc1ccco1	7.9	?	-5.1	22.0%[46.1 µM]
O=C(NCCN1CCCCC1)Nc1cccc(F)c1	0.5	11.1%[46.1 µM]	-7.0	-1.6%[46.1 µM]
CSc1ccccc1OCc1cc(C(=O)N(C)Cc2ccc(C)o2)no1	54.0*	?	79.4*	?
CCOc1ccccc1N(C)C(=O)c1sc2nc3n(c(=O)c2c1C)CCCC3	·	-3.6%[46.1 µM]	·	·
COc1cc(C(NC(=O)C(F)(F)F)c2cc3ccccc3o2)cc(OC)c1OC (centres undefined)	·	?	·	4.6%[14.2 µM]
COc1cccc(NC(=O)Nc2cccc(C(=O)O)c2)c1	25.9*	?	47.1*	?
Cc1ccc(N=Nc2c(N)nn3c(C)cc(C)nc23)cc1	20.9*	?	15.0	-3.8%
Cc1cccc(NCC(=O)N/N=C\c2cccc(Oc3ccccc3)c2)c1	3.9	?	15.6	?
CCOc1ccc2cc(C3CC(c4ccco4)=NN3S(C)(=O)=O)c(Cl)nc2c1 (centres undefined)	-1.8	?	-3.3	19.1%[46.1 µM]
O=C(Oc1ccc(/C=N/NC(=O)c2ccccn2)cc1)c1cccc(Br)c1	27.9*	·	59.2*	·
O=C1CC(Sc2nnc(-c3ccccc3O)o2)C(=O)N1c1ccccc1 (centres undefined)	1.8	9.2µM*	50.5	-6.5%
CCCCCCOc1ccc(/C(N)=N/O)cc1	44.1*	10.0%	61.4*	-5.5%
CC(=O)OCCNC(=O)c1cc2ccccc2oc1=O	5.7	6.8%	-8.8	?
Cc1nc2ccccc2cc1C(=O)N/N=C/c1cccc([N+](=O)[O-])c1	-2.0	-21.0%	-3.1	-17.0%
CC(C)(C)OC(=O)N1CCC[C@@H]1C(O)(c1ccccc1)c1ccccc1	·	·	·	-13.0%[14.2 µM]
Cc1cccc(OCCn2nnc3ccccc32)c1C	42.4*	11.9%	·	1.8%
COc1cccc(NC2=Nc3cccc4cccc2c34)c1	21.4*	24.8%	23.8	-10.3%
CC1CCN(c2ccc(NC(=O)c3ccc(Br)o3)cc2)CC1	28.4*	10µM*	65.1*	?
CCN(CC)S(=O)(=O)c1ccc(OC)c(NC(=O)CSc2cc(C)ccc2C)c1	1.0	0.206µM*	22.7	?
Oc1cccc(-c2nc3ccc4ccccc4c3c3c2CCC3)c1	59.0*	11.7%	127.1*	9.2%
SMILES	Cycloheximide cs	LASV entry inh	Shiga inhibitor	MARV entry inh
Cc1cccc(-n2ccnc2SCC(=O)Nc2nccs2)c1	29.0*	-12.9%	57.6	19.4%[46.1 µM]
CC(=O)O[C@]1(C(C)=O)CC[C@H]2[C@@H]3C=C(Cl)C4=CC(=O)[C@@H]5C[C@@H]5[C@]4(C)[C@H]3CC[C@@]21C	·	16.4µM*	·	?
COc1ccc2c(c1)c(CC(=O)OCC(=O)N(C)C)c(C)n2C(=O)c1ccc(Cl)cc1	-2.0	?	-2.4	25.1µM*
C[C@H]1C[C@@H](C)O[C@@]2(C1)C(=O)N(Cc1ccc(F)cc1)c1ccccc12	·	·	·	28.5%[14.2 µM]
Cc1cc2ncc(C(=O)Nc3ccsc3C(=O)O)c(C)n2n1	17.6*	-5.2%[46.1 µM]	19.5	-7.9%[46.1 µM]
Cn1c(Cn2nnc3ccccc32)nnc1SCC(=O)Nc1nccs1	4.6	-2.3%	-2.7	?
CCOc1nc2cnccc2n(CC(=O)Nc2cccc(C)c2)c1=O	6.1	-23.6%[46.1 µM]	-3.9	-0.8%[46.1 µM]
CN(CCCC(=O)N1CCCC(C(N)=O)C1)S(=O)(=O)c1ccc(F)cc1 (centres undefined)	3.7	-18.8%[46.1 µM]	-13.3	-15.6%[46.1 µM]
Cc1cc2c(c(=O)n1Cc1ccccc1)[C@H]1O[C@](c3ccsc3)(Cc3cc(C#N)ccc31)O2	·	·	·	0.6%[14.2 µM]
O=C(/C=C/NNC(=O)c1cccc(Br)c1)c1cccc(Br)c1	1.9	-9.5%	49.9	-22.6%
O=C(NC1=NCCS1)c1cccc(OC(F)F)c1	36.3*	·	75.8*	·
Cc1ccc(CNC(=O)NCc2ccccc2)cc1	25.7*	·	149.0*	·
